Calls of active or inactive are those of the source. Rule for the calls: active = hit-call score of the fitted dose curve at least 0.9, where 1 is the maximum; inactive = score below 0.9.
These molecules were tested on Intercellular Adhesion Molecule 1 (ICAM1), ICAM1 (gene 3383) (assay: BSK_KF3CT_ICAM1: BioMAP Diversity Plus: KF3CT Assay for Intercellular Adhesion Molecule 1 (ICAM1) Biomarker Activity (AID 2283067)). Conditions: primary human keratinocytes with fibroblasts; actives raise or lower the signal.
Description: BSK_KF3CT is a cell-based, multiplexed-readout assay that uses keratinocytes and foreskin fibroblasts, a human skin primary cell co-culture, with measurements taken at 24 hours after chemical dosing in a 96-well plate.BSK_KF3CT_ICAM1 is an assay component measured in the BSK_KF3CT assay. It measures ICAM-1 antibody related to regulation of gene expression using ELISA technology.Data from the assay component BSK_KF3CT_ICAM1 was analyzed into 1 assay endpoint. This assay endpoint, BSK_KF3CT_ICAM1, was analyzed with bidirectional fitting relative to DMSO as the negative control and baseline of activity. Using a type of binding reporter, gain or loss-of-signal activity can be used to understand changes in the signaling as they relate to the gene ICAM1. Furthermore, this assay endpoint can be referred to as a primary readout, because this assay has produced multiple assay endpoints where this one serves a signaling function. To generalize the intended target to other relatable targets, this assay endpoint is annotated to the cell adhesion molecules intended target family, where the subfamily is Immunoglobulin CAM.
The levels of cell surface (or secreted, indicated by the prefix "s") biomarker endpoints were measured by ELISA. Overt cytotoxicity to cells in confluent adherent cultures (all systems other than the BT system) was assessed by measuring total protein levels using sulforhodamine B (SRB) staining in parallel cultures at the time of biomarker measurements, indicated as SRB endpoints. For proliferation assays for adherent cell types, individual cell types are cultured at sub-confluence and relative cell numbers quantified by SRB staining at time points optimized for each system (48 h: 3C and CASM3C systems; 72 h: BT and HDF3CGF systems; 96 h: SAg system). SRB was performed by staining cells with 0.1% SRB after fixation with 10% TCA and reading wells at 560 nm.Viability and proliferation of PBMC (T cells) was quantified by Alamar Blue reduction for the SAg and BT systems. For PBMC viability (referred to as PBMC Cytotoxicity within the assay endpoint names), cells were plated (75,000/well in a 96-well plate) and then chemical samples added for 1 h before addition of activators, SEB and TSST-1 (20 ng/mL final concentration each). Cells were incubated for 90 h. Then, Alamar Blue (20 uL/well) (Invitrogen, Cat DAL1100) was added for 6 h, and the plates were read with a fluorescence microplate reader at 546/580 nm (excitation/emission). For PBMC proliferation, cells were plated and activated as above but incubated for only 16 h prior to addition of Alamar Blue. Plates were read after 6 h.

SMILES | outcome | AC50
[N-]=[N+]=[N-] | inactive | –
ClC(Cl)=C(c1ccc(Cl)cc1)c1ccccc1Cl | – | 5.72 µM (active)
O=C(O)C(F)(F)OC(F)(F)C(F)(F)OC(F)(F)C(=O)O | inactive | –
c1ccc2c(c1)sc1ccccc12 | inactive | –
O=[N+]([O-])c1ccc(Cl)c(Cl)c1 | inactive | –
Cc1ccc([N+](=O)[O-])cc1C | inactive | –
COP(=O)(CCC(=O)NCO)OC | inactive | –
CCOP(=S)(Oc1ccc([N+](=O)[O-])cc1)c1ccccc1 (stereo not given) | inactive | –
ClC1=C(Cl)C2(Cl)C3C(Cl)C(Cl)CC3C1(Cl)C2(Cl)Cl (stereo not given) | – | 31.9 µM (active)
O=C(O)C(F)(F)OC(F)(F)C(F)(F)OC(F)(F)F | inactive | –
CC(Cl)CN(C)C (stereo not given) | inactive | –
CC(Cc1ccc(OCC(=O)O)cc1)NCC(O)c1csc(C(F)(F)F)n1 (stereo not given) | inactive | –
COC(=O)C(F)(F)C(F)(F)OC(F)(C(F)(F)F)C(F)(F)OC(F)=C(F)F (stereo not given) | inactive | –
CC(Cl)(Cl)C(=O)O | inactive | –
CCOP(=S)(OCC)SCS(=O)(=O)CC | inactive | –
c1cc2c3c(cccc3c1)CC2 | inactive | –
N#Cc1cc([N+](=O)[O-])ccc1N | inactive | –
CCCCC(CC)COP(=O)(Oc1ccccc1)Oc1ccccc1 (stereo not given) | inactive | –
Cc1cccc(N)c1 | inactive | –
COP(N)(=S)OC | inactive | –

SMILES | outcome | AC50
CCOc1ccc(C(C)(C)COCc2cccc(Oc3ccccc3)c2)cc1 | inactive | –
CCNc1nc(Cl)nc(NC(C)(C)C)n1 | inactive | –
O=C(O)C(F)(OC(F)(F)C(F)(F)C(F)(F)F)C(F)(F)F (stereo not given) | inactive | –
N#Cc1c(-c2ccc(Cl)cc2)[nH]c(C(F)(F)F)c1Br | inactive | –
CCOP(=S)(OCC)SCSCC | inactive | –
COCCOCCO | inactive | –
CCOP(=S)(NC(C)C)Oc1ccccc1C(=O)OC(C)C (stereo not given) | inactive | –
CCCCC(CC)COC(=O)c1c(Br)c(Br)c(Br)c(Br)c1C(=O)OCC(CC)CCCC (stereo not given) | inactive | –
CCC1(c2ccccc2)C(=O)N=C(O)NC1=O (stereo not given) | inactive | –
Nc1ccc(Cl)cc1 | inactive | –
CC(C)(C)c1ccc(O)cc1 | inactive | –
CCN(CC)c1ccccc1 | inactive | –
CCCN(CCC)c1c([N+](=O)[O-])cc(C(C)C)cc1[N+](=O)[O-] | inactive | –
O=c1ssc(Cl)c1Cl | – | 5.46 µM (active)
CCOP(=S)(OCC)SCn1nnc2ccccc2c1=O | inactive | –
Cc1c([N+](=O)[O-])cc2c(c1[N+](=O)[O-])C(C)(C)CC2(C)C | inactive | –
NC(=O)C(F)(F)C(F)(F)F | inactive | –
CCOP(=S)(S)OCC | inactive | –
Nc1cc2c3c(c1)C(c1ccccc1)=N[C@@H](NC(=O)c1cccnc1)C(=O)N3CC2 | inactive | –
CC(C)Nc1ccc(Nc2ccccc2)cc1 | – | 20 µM (active)

Reference: PubChem BioAssay (EPA / NIEHS)
